For five molecules, outcome and inhibition results are on record in PubChem BioAssay AID2634 (National Center for Advancing Translational Sciences (NCATS), 2010).

Results filed as inconclusive are left out. Calls of active or inactive are those of the source.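 How the source made its calls: active means compounds whose potency, the dose giving half inhibition, is below 20 µM; inconclusive means compounds meeting neither the active nor the inactive rule; inactive means potency over 20 µM or below 50% inhibition when unfitted.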

Integrin alpha-IIb (Homo sapiens), sequence (P08514 whole entry, looked up): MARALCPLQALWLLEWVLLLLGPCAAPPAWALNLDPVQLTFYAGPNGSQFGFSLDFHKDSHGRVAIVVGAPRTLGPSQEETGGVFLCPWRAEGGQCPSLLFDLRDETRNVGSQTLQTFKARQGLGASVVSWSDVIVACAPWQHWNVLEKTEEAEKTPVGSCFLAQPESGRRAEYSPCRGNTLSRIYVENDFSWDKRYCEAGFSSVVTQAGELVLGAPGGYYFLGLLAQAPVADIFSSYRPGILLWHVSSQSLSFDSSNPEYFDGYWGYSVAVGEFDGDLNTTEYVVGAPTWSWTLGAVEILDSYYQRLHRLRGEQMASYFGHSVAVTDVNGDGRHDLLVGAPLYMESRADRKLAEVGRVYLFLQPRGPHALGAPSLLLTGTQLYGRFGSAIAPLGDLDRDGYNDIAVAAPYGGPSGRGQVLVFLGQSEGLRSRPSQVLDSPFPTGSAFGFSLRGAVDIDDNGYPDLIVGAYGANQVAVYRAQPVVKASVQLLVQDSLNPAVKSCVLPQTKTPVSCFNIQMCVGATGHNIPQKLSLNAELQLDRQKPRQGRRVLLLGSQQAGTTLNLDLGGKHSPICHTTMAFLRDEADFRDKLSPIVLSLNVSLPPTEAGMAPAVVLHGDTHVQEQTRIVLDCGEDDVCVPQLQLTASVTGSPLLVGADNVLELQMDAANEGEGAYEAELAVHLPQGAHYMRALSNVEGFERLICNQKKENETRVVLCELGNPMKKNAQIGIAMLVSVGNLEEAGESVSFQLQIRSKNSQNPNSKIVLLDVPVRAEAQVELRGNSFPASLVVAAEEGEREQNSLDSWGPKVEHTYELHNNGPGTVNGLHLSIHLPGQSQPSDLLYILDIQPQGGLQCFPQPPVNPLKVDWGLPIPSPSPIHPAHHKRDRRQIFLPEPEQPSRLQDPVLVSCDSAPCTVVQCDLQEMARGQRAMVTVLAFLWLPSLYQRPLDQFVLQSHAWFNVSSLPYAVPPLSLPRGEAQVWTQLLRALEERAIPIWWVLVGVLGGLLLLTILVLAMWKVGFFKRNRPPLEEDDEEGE

This test addresses Integrin alpha-IIb (Homo sapiens) (UniProt P08514). The test is described as follows: Platelet Adhesion Secondary Assay for Inhibitors of Platelet Integrin alphallb-beta3. Particulars: human platelet adhesion to fibrinogen, calcein fluorescence; at 30 µM, stronger effect = higher value unless noted. An excerpt: NIH Molecular Libraries Probe Production Network [MLPCN] NIH Chemical Genomics Center [NCGC] MLPCN Grant: 1 R03 MH083257-01 Assay Provider: Barry Coller, Rockefeller University NCGC Assay Overview: The alphaIIbbeta3 receptor plays a vital role in hemostasis and thrombosis, where receptor deficiency causes the hemorrhagic disorder, Glanzmann thrombasthenia, and uncontrolled receptor activation causes thrombosis and blood vessel occlusion. Small molecule inhibitors of alphaIIbbeta3, tirofiban and eptifibatide, have undesirable side effects thought to arise from conformational changes in alphaIIbbeta3. These changes transiently activate the receptor to cause spontaneous platelet aggregation and thrombus formation. […] This secondary assay measures the binding of human plates to fibrinogen, an extracellular matrix protein (Blue et al., 2008). Platelets were loaded with a fluorescent dye, calcein, and added to fibrinogen-coated plates. Following incubation, unbound platelets were removed by washing and bound platelets were detected by measuring fluorescence intensity. Inhibitors of alphaIIbbeta3 block platelet binding to fibrinogen and result in a decrease in fluorescence intensity.
NCGC Assay Protocol Summary: Human fibrinogen (50 ug/mL) in Tris/saline (100 mM NaCl, 50 mM Tris/HCl, pH 7.4; American Diagnostica, Stamford, CT) was added to black, clear-bottom, untreated polystyrene, nonsterile 384-well microtiter plate wells (Corning no. 3711; Acton, MA) using a peristaltic microplate dispenser (WellMate; Matrix, Hudson, NH). After incubating at 22 C for 1 hour, plates were washed 4 times with Tris/saline using an automated plate washer (ELX405; Bio-Tek, Winooski, VT), and wells were then blocked with HBMT (138 mM NaCl, 12 mM NaHCO3, 10 mM HEPES, 2.7 mM KCl, 0.4 mM NaH2PO4, 0.1% glucose, 0.35% BSA, pH 7.4) for at least 1 hour. After 2 additional washes, 15 uL HBMT was allowed to remain in each well. Compounds were added to the wells with a liquid handling robot (MiniTrak V; PerkinElmer, Wellesley, MA) using a pin tool (VP Scientific, San Diego, CA) that added 0.1 uL compound in DMSO. Fifteen microliters 5E11/L calcein-labeled platelets were then added (2.5E11/L final concentration). After 1 hour of adhesion, wells were washed 4 times with HBMT-CaCl2/MgCl2 and the plates were read by an Envision (Perkin Elmer) to detect calcein fluorescence (490 nm excitation and 515 nm emission). Positive controls consisted of wells containing platelets without compounds. Negative controls were wells containing platelets and known inhibitors of alphaIIbbeta3, including mAbs 7E3 and 10E5, and EDTA. Reference Blue R, Murcia M, Karan C, Jirouskova M, and Coller BS. Application of high-throughput screening to identify a novel alphaIIb-specific small- molecule inhibitor of alphaIIbbeta3-mediated platelet interaction with fibrinogen. Blood. 2008, 111(3):1248-56
For orientation: inhibition means the share of the control response that was lost under treatment. With `CCc1nn2c(=O)c(C)c(N3CCNCC3)nc2s1`, the result was inactive and the inhibition was 55% [inhibition, at 100 µM, stronger effect = higher value]. Consider `CCc1nn2c(=O)cc(N3CCNCC3)nc2s1`, for which the inhibition was 35% (inactive). Same read-out and setting: for `CCc1nn2c(=O)cc(N3CCN(C)CC3)nc2s1` the value was 23% (inactive).

On to `CCc1nn2c(=O)c(F)c(N3CCNCC3)nc2s1`, for which the outcome was inactive and the inhibition was 41% [inhibition, at 100 µM, stronger effect = higher value]. Turning to `Cc1nn2c(=O)cc(N3CCNCC3)nc2s1`, the inhibition is 20% (inactive).
